Test results: PubChem BioAssay AID1671190 (National Center for Advancing Translational Sciences (NCATS), 2021)
“And” between values parts separate entries of the source, which are not always exact repeats. Equal entries are not always repeated. Hit rate of the full screen: of about 580,000 compounds, about 6,100 (1.1%) were called active. Another 15% or so got no clear call; they are omitted. What follows is part of a selection rich in actives, with near analogues and random picks from the rest. Unmarked numbers belong to inactive results. Calls follow the shape of the dose curve; as a rule, active = well fitted inhibition curve with a large enough effect; inconclusive = small, poorly fitted or top-dose-only effect, or another doubt; inactive = no such curve, though single readings can be large or run the other way.

Target: Polyunsaturated fatty acid lipoxygenase ALOX12 (Homo sapiens) (UniProt P18054)
Sequence (P18054 whole entry, looked up): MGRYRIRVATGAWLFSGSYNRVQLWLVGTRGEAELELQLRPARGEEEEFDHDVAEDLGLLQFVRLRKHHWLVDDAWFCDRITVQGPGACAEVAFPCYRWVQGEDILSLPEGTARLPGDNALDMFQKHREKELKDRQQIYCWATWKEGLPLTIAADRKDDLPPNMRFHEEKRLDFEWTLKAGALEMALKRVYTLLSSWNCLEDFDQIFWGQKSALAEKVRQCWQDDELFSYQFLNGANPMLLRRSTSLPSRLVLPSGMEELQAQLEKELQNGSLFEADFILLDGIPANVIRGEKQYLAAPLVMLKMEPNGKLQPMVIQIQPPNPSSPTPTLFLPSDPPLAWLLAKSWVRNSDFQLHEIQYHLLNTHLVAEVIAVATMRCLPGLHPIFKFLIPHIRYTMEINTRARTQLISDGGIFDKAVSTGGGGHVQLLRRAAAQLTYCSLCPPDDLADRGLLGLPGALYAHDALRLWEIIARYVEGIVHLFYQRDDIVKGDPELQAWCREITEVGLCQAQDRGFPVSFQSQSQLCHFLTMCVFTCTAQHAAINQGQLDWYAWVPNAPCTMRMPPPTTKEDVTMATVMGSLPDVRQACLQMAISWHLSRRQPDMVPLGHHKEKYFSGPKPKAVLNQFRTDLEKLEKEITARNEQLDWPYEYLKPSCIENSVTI
Experiment: Primary qHTS assay for inhibitors of human arachidonate 12S-lipoxygenase (ALOX12): Round 2
Settings: purified 12hLO, xylenol orange hydroperoxide absorbance; series mostly up to 108 µM; activity change, negative = inhibition: at the top concentration
Procedure, shortened: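 Purified human 12hLO (150 nM final) in 25 mM Hepes, 0.01% Triton X-100, pH 7.0 was preincubated 15 min at room temperature with compound. Then 40 uM arachidonic acid was added, 30 min. Hydroperoxide was read by Fe-XO absorbance ratio 573/405 nm.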
% is scaled to controls: 0 for no effect and ±100 for the full control effect; potency is read from the fitted curve at half-maximal effect.

| Compound | activity change, negative = inhibition | Potency |
| --- | --- | --- |
| Cc1ccc(/C=C/C(=O)/C=C/c2ccc(C)cc2)cc1 | -13.9% | – |
| O=C(Nc1nc2c(s1)CCCC2)c1ccccc1F | -9.3% | – |
| COc1ccc(OC2CN(Cc3cccn3C)C2)cc1 | 5.21% [at 12.5 µM] | – |
| Cn1c(=O)c2c(nc(Cl)n2CC(=O)N(C2CCCC2)C2CCS(=O)(=O)C2)n(C)c1=O (centres undefined) | 2.41% | – |
| O=C(Cc1cccc(Cl)c1)N1CCC(c2nn(-c3ccc(Cl)cc3)c(=O)[nH]2)CC1 | – | 20 µM (active) |
| CO/N=C(/C(=O)N[C@@H]1C(=O)N2C(C(=O)O)=C(Cn3nnc(C)n3)CS[C@H]12)c1csc(N)n1 | -8.52% [at 22.9 µM] | – |
| CCN(CC)C(=O)[C@@H](C)C1CC[C@@]2(C)Cc3sc(N)nc3[C@@H](C)[C@@H]2[C@H]1O (some centres undefined) | 48% [at 176 µM] | – |
| COC(=O)CC(NC(=O)c1ccc2c(c1)OCCO2)c1ccc(F)cc1 (centres undefined) | -18.7% | – |
| O=S(=O)(c1ccc2nc(N3CCN(c4cccc(Cl)c4)CC3)ccc2c1)N1CCCCC1 | -26% | – |
| COc1cccc(S(=O)(=O)N2CCCCCCNC(=O)[C@@H]3CCC[C@@H]32)c1 | -4.62% | – |
| CCc1ccccc1NC(=O)Nc1c(NC2CCCC2)c2ccccc2oc1=O | 3.81% | – |
| CCc1ccc(CN(C)C(=O)Cn2cnc3c2c(=O)n(C)c(=O)n3C)cc1 | -21.2% | – |
| O=C(NC(Cc1ccccc1)C(=O)O)c1cccc(C(F)(F)F)c1 (centres undefined) | -18.9% | – |
| Cc1ccccc1N1CCN(S(=O)(=O)c2ccc3ccccc3c2)CC1 | -1.81% | – |
| CC(C)c1nnc(CN2CCOc3c(O)cc(-c4cccc(Cl)c4)cc3C2)o1 | 4.28% | – |
| CCc1nn2c(=O)cc(CNc3cc(F)ccc3F)nc2s1 | -18.2% | – |
| CCN(CC)CCCNC(=O)c1ccc2c(=O)n(Cc3ccc4c(c3)OCO4)c(=S)[nH]c2c1 | – | 39.8 µM (active) |
| NCC(=O)N1CCCC2(Cc3ccccc3CN2C(=O)c2cccc(Cl)c2)C1 (centres undefined) | 42.1% | – |
| N#Cc1ccc(OCC(O)CNCCC2=CCCCC2)cc1 (centres undefined) | 5.82% | – |
| CCCOC(=O)c1cc(NC(=O)c2cc(Cl)c(OC)c(Cl)c2)ccc1N1CCOCC1 | – | 5.62 µM (active) |
| Nc1nc2c(s1)C(c1ccccc1)CC(=O)N2 (centres undefined) | – | 22.4 µM (active) |
| CNC(=O)C(=O)NC1CC(C)(C)NC(C)(C)C1 | 12.8% | – |
| CN1Cc2ncnc(NCc3cccs3)c2CN(c2ccccc2)C1=O | -6.3% | – |
| CCC(CO)Nc1nc2c(c(=O)n(C)c(=O)n2C)n1Cc1c(Cl)cccc1Cl (centres undefined) | -8.11% | – |
| Nc1nc(COC(=O)c2ccc(OC(F)F)cc2)nc2ccccc12 | 32.2% | – |
| NNc1nc2c(Cl)cccc2s1 | – | 17.8 µM (active) |

| Compound | activity change, negative = inhibition | Potency |
| --- | --- | --- |
| COc1ccc(N2C(=O)C(C)(C)CS2(=O)=O)cc1S(=O)(=O)Nc1ccc(F)c(Cl)c1 | 1.34% | – |
| CCn1nc(C(=O)Nc2ccccn2)c2ccccc2c1=O | -0.227% | – |
| COc1cccc(NC(=O)C2C(c3ccccc3)C2(Cl)Cl)c1 (centres undefined) | – | 35.5 µM (active) |
| COc1c(CNCc2cccnc2N2CCOCC2)c(C)nn1C | -0.0455% | – |
| COc1ccc(/C(O)=C2\C(=O)C(=O)N(Cc3ccco3)C2c2ccc(OC)cc2OC)cc1 (centres undefined) | – | 14.1 µM (active) |
| Cc1oc(-c2nc(C#N)c(N3CCCCCC3)o2)cc1S(=O)(=O)N1CCCCC1 | -3.56% | – |
| CCCOc1cccc(-c2cc(C(=O)OC)c3ccccc3n2)c1 | 4.79% | – |
| Cc1nnc(C(=O)Nc2ccc(C(=O)NCc3ccc4c(c3)OCO4)cc2)s1 | 22.2% | – |
| CCN(c1ccc(Cl)cc1)S(=O)(=O)c1nnc(NC(=O)c2ccco2)s1 | -23.8% | – |
| Cc1ccccc1-n1cnnc1SCC(=O)NC(C)c1cccc2ccccc12 (centres undefined) | 8.99% | – |
| COC(=O)Nc1ncc(CN2CCCCC2)s1 | 18% | – |
| CCOC(=O)C(NC(=O)c1ccccc1)(OC(C)C)C(F)(F)F (centres undefined) | 3.32% | – |
| Cc1oc2cc(OCC(=O)N3CCCCCC3)ccc2c(=O)c1-c1ccc(Cl)cc1 | 1.29% | – |
| COc1ccc(-c2c(C)c3ccc(OS(C)(=O)=O)cc3oc2=O)cc1 | 17.8% | – |
| O=C(O)c1cccc(-c2ccccn2)c1 | 6.18% [at 12.5 µM] and -0.515% [at 12.5 µM] | – |
| CCCCC(=O)Nc1ccccc1C(C)CC (centres undefined) | 2.54% | – |
| COc1ccccc1CNc1ncnc2ccc(-c3ccc4c(c3)OCO4)cc12 | -18.3% | – |
| CCOC(=O)C(NC(=O)CC(C)C)(Nc1sc2c(c1C(N)=O)CCCC2)C(F)(F)F (centres undefined) | 0.0335% | – |
| N#CCCc1c(O)ccc2ccccc12 | -2.74% | – |
| O=C(COc1ncnc2c(Cl)cc(Cl)cc12)Nc1cc(F)ccc1F | -2.36% | – |
| O=C(Nc1nc(-c2ccco2)c(-c2ccco2)s1)c1ccco1 | – | 31.6 µM (active) |
| Cc1ccc(NC(=O)C2Cc3ccccc3O2)cc1S(N)(=O)=O (centres undefined) | 26.3% | – |
| CC(C)c1noc(-c2cn(C3CCN(C(=O)COc4ccc(F)cc4)CC3)nn2)n1 | 26.4% | – |
| COc1ccc(-c2nc3ccncc3[nH]2)cc1 | 43.2% [at 176 µM] | – |
| C#CCOC(=O)c1cccc(C(=O)O)c1 | -28.2% | – |
| O=C(NC1CCCc2c1[nH]c1ccc(F)cc21)c1n[nH]c2c1CCCC2 (centres undefined) | 13.5% | – |

| Compound | activity change, negative = inhibition | Potency |
| --- | --- | --- |
| O=C(COc1ccc2ccccc2c1)Nc1nc2n(n1)C(c1ccc(Cl)cc1)CC(=O)N2 (centres undefined) | -2.54% | – |
| O=C(OC12CC3CC(CC(C3)C1)C2)c1ccc(NCc2cc(O)ccc2O)cc1 | – | 31.6 µM (active) |
| Cc1ccccc1NC(=O)C(C#N)=C1CCCCC1 | -8.66% | – |
| Cn1nc(C(C)(C)C)cc1NC(=O)c1cccc(F)c1 | -45% | – |
| CC(C)(C)c1ccc(/C=N/NC(=O)c2ccccc2)cc1 | 27.4% | – |
| COc1ccc(-c2cc(NC=O)c3ncc(-c4ccccc4)n3c2)cc1OC | -5.7% | – |
| O=c1onc(-c2cccs2)n1Cc1ccccc1 | 0% | – |
| Cc1ccc(-c2nnc(SCc3ncc(-c4ccccc4)o3)o2)cc1 | 6.49% | – |
| CCC(=O)Oc1ccc2cc(-c3ccccc3)c(=O)oc2c1 | 20.5% | – |
| O=C(Cn1nc2c(cc1=O)CCCCC2)Nc1nc(-c2ccncc2)cs1 | 44% | – |
| O=C(O)C(c1ccccc1)N1C(=O)/C(=C\c2ccc(-c3cccc(Cl)c3)o2)SC1=S (centres undefined) | – | 2 µM (active) |
| O=C1COc2ccc(Nc3ccccc3F)nc2CN1Cc1ccccc1F | -16.2% [at 176 µM] | – |
| COc1ccccc1C(=O)N1CCc2c(nc3cc(-c4ccccc4Cl)[nH]n3c2=O)C1 | -1.72% | – |
| Cc1ccc(-c2nc3ccccc3o2)cc1NC(=O)C1CC1 | -4.05% | – |
| CC(C)(C)OC(=O)C(C#N)c1cnccn1 (centres undefined) | 0.566% | – |
| COCCn1c(=O)c2c(nc(-n3nc(C)cc3C)n2Cc2ccccc2)n(C)c1=O | -1.9% | – |
| CN(C)C[C@@H]1CN(Cc2ccccn2)C[C@H]1NC(=O)c1cc(F)ccc1Cl | 113% | – |
| CC(=O)Nc1ccc2c3c(ccc([N+](=O)[O-])c13)CC2 | -4.52% | – |
| CC(C)OCC(=O)N1CCN(c2nc(-c3ccccc3)nc3c2CCC3)CC1 | 1.77% | – |
| O=C(Cn1c(=O)n(CCc2ccccc2)c(=O)c2sccc21)c1ccc(Cl)cc1 | – | 22.4 µM (active) |
| CC(C)(C)c1ccc2c(c1)OCCOCCOCCOc1ccc(C(C)(C)C)cc1OCCOCCOCCO2 | -22.8% | – |
| Cc1cc(/C=N/NC(N)=O)c(C)n1C1CCCCC1 | 6.3% | – |
| CSCC[C@H](NC(=O)CSc1cc(Cl)ccc1Cl)c1nc2ccccc2[nH]1 | – | 44.7 µM (active) |
| O=C(CN1C(=O)CC2(CCCCC2)C1=O)c1c[nH]c2ccccc12 | 24.3% | – |
| Cc1ccc(NC(=S)NC(=O)c2ccc(-c3ccccc3)cc2)c(C)c1 | – | 17.8 µM (active) |
| COc1ccc(NC(=O)O[C@@H]2CO[C@H]3[C@@H]2OC[C@@H]3NC(=S)Nc2cccc3ccccc23)cc1 | -26.3% | – |

| Compound | activity change, negative = inhibition | Potency |
| --- | --- | --- |
| O=C(NC1CCCC1)c1csc(C(O)c2cccc(Cl)c2)n1 (centres undefined) | -9.02% | – |
| O=C(Nc1ccccc1)Nc1cc(S(=O)(=O)N2CCOCC2)ccc1NCC1CCCO1 (centres undefined) | 23.8% | – |
| Cc1ccc(-n2c(=O)c3cccnc3n2CC(=O)Nc2ccc(F)cc2F)cc1C | -4.07% | – |
| CCC(=O)Nc1cccc(C(=O)OCc2cc(=O)n3nc(CC)sc3n2)c1 | -15.1% | – |
| COc1ccc(-c2noc([C@@H](C)NCc3ccc(F)cc3)c2C(=O)O)cc1 | -18.2% [at 176 µM] | – |
| Cc1[nH]c2ccccc2c1C(=O)CSc1nnc(CC(C)c2ccccc2)o1 (centres undefined) | -13.7% | – |
| CCC1(C)COC(c2ccc(OC)c(OC)c2)OC1 (centres undefined) | -2.84% | – |
| Cc1cc(/C=N/n2cnnc2)c(C)n1-c1ccc2ncccc2c1 | -25.8% | – |
| CN(Cc1ccccc1)C(=O)C[C@@H]1CCNC[C@@H]1Cc1cc(-c2ccc(C(C)(C)C)cc2)on1 | – | 25.1 µM (active) |
| COc1ccc(C(=O)N/N=C2\CCS(=O)(=O)c3ccc(F)cc32)cc1OC | 11.9% | – |
| COc1cccc(C(=O)Nc2ccc3oc(C)nc3c2)c1 | 16.5% | – |
| COC(=O)c1ccc(OCc2cccc(C#N)c2)c(OC)c1 | -23.9% | – |
| Nc1nonc1C(=O)N1CCN(C(=O)Nc2ccccc2)CC1 | 11.1% | – |
| O=C(Nc1cccc2cccnc12)C1=C(c2ccccc2)S(=O)(=O)CCO1 | 23.8% | – |
| COc1ccc2c(C)c(CC(=O)NCCc3ccccc3)c(=O)oc2c1 | -30.1% | – |
| CCOc1cccc(/C=N/N2C(=O)CSC2=S)c1O | – | 31.6 µM (active) |
| Cc1nn(-c2ccc(C(C)C)cc2)c(C)c1[C@@H]1C=C[C@@H](NC(=S)NCC(C)C)C1 | – | 56.2 µM (active) |
| O=C(c1ccc(F)cc1)N1CCCC(c2nn(-c3cccc(Cl)c3)c(=O)[nH]2)C1 (centres undefined) | 5.72% | – |
| CCOc1cc2[nH]c(=S)n(Cc3ccc(C(=O)N4CCN(C)CC4)cc3)c(=O)c2cc1OCC | 2.11% | – |
| CSc1nnnn1-c1ccc(C(=O)Nc2ccccc2F)cc1 | 0.435% | – |
| Oc1c(Br)cc(/C=N/NC(=S)NCC2CCCO2)cc1Br (centres undefined) | 6.06% | – |
| Cc1c(CCC(=O)NCc2ccc3c(c2)OCO3)c(=O)oc2cc(O)ccc12 | 21.8% | – |
| COc1ccc(-c2nn(-c3ccccc3)cc2/C=C\C(=O)Nc2ccc(C(=O)O)cc2)cc1 | – | 39.8 µM (active) |
| COc1ccc(CN(C(=O)CSc2nnc(-c3ccc(OC)c(OC)c3)o2)c2ccc(F)cc2)cc1 | -16% | – |
| Cc1cnc(-c2ccncc2)n1CCN | – | 3.55 µM (active) |
| NCCC(=O)Nc1ccccn1 | -72.1% | – |
